Our source for the composite z-score and z-score values is PubChem BioAssay.

Calls of active or inactive are those of the source.

The test system of test [1] is PRMT1 (protein arginine N-methyltransferase 1). Put plainly: PRMT1 binders on small-molecule microarrays, primary screen, biochemical, small-molecule microarray, 635 nm fluorescence (AID 1088).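 Also: binding of Prmt1 protein to compounds spotted on small-molecule microarray slides.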 As to conditions: small-molecule microarray binding, higher = more signal.
Test [2] is described as follows: yeast growth modulation, basal conditions, primary screen, YJM789 clinical isolate, OD600, 24 h (AID 1089).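 Also: growth of clinical yeast isolate S. cerevisiae YJM 789 seeded 1000 cells per well; test concentration not given here.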 The note with it: S. cerevisiae YJM789 growth, higher = more signal, called active from +8 up or from −8 down.
A short description of test [3]: fission yeast growth modulation, primary screen, strain 972, OD600, 24 h, no modulator (AID 1090).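 Also: basal condition with compound alone and no growth modifier present; test concentration not given here.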 As to conditions: S. pombe 972 growth, higher = more signal, called active from +8 up or from −8 down.
Test [4] is described as follows: S. cerevisiae growth modulation with rapamycin, primary screen, strain BY4716, OD600, 96 h (AID 1091). Also: test concentration not given here. The note with it: higher = more signal, called active from +8 up or from −8 down.
The target in test [5] is Torsin-1A-interacting protein 2 (Homo sapiens) (UniProt Q8NFQ8). Put plainly: LULL1 binders on small-molecule microarray, primary screen, cell lysate, human LULL1 lysate, 635/667 nm fluorescence (AID 1092).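 Also: probe is lysate of COS7 cells overexpressing human LULL1; score merges per-feature 667 nm fluorescence with signal-to-noise.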 The note with it: hLULL1 lysate binding, 635 nm fluorescence, higher = more signal.
Test [6] can be described thus: E. coli growth modulation, two-sided OD650, primary screen, E. coli filamentation project, strain DRC41, 24 h (AID 1093).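 Also: MC1000 strain lacking acrAB efflux and sulA so SOS filamentation is blocked; test concentration not given here.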 As to conditions: OD650, 24 h, higher = more signal, called active from +8 up or from −8 down.
Test [7] is described as follows: small-molecule microarray binders of probe aLefty2, primary screen, biochemical, biotinylated probe, 635/667 nm fluorescence (AID 1094).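 Also: score merges spot fluorescence near 667 nm with spot signal-to-noise ratio.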 As to conditions: higher = more signal.
Test [8] concerns Noggin (protein binding on small-molecule microarray). Put plainly: Noggin binders on small-molecule microarray, primary screen, biochemical, 635/667 nm fluorescence (AID 1095).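 Also: score merges 667 nm feature fluorescence with signal to noise over triplicate slides.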 The note with it: 635 nm fluorescence, higher = more signal.
Test [9] concerns the target Neurogenic locus notch homolog protein 3 (Homo sapiens) (UniProt Q9UM47). Put plainly: NOTCH3 binders on small-molecule microarray, primary screen, biochemical, 635/667 nm fluorescence (AID 1096). The note with it: NOTCH3 binding, 635 nm fluorescence, higher = more signal.
Test [10] is described as follows: small-molecule microarray binders of probe aEGFR, primary screen, biochemical, biotinylated probe, 635/667 nm fluorescence (AID 1097).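 Also: probe is a biotinylated anti-EGFR antibody binding compounds printed on slides; score combines fluorescence near 667 nm and signal to noise of each spot.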 The note with it: higher = more signal.
The test system of test [11] is Plasmodium falciparum Sir2 (PF13_0152, Sir2A). The test can be described thus: pfSir2 binders on small-molecule microarrays, primary screen, biochemical, small-molecule microarray, 635 nm fluorescence (AID 1098).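 Also: score merges spot fluorescence intensity with its signal-to-noise ratio.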 The note with it: small-molecule microarray binding, fluorescence 635 nm; higher = more signal.
Test [12] can be described thus: small-molecule microarray binders of probe aDKK1, primary screen, biochemical, biotinylated probe, 635/667 nm fluorescence (AID 1099).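 Also: score merges 667nm spot fluorescence with signal to noise across triplicate slides; reference of the scale not given here.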 The note with it: higher = more signal.
A short description of test [13]: small-molecule microarray binders of probe aCHRDL2, primary screen, biochemical, biotinylated probe, 635/667 nm fluorescence (AID 1100). As to conditions: higher = more signal.
Test [14] in a line: splicing luciferase reporter signal modulators, primary screen, spliceosome inhibition project, cell-based, HEK293, splice +/- reporter (AID 1101).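 Also: HEK293 cells carrying a splicing-competent luciferase reporter gene; test concentration not given here.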 As to conditions: luminescence, 24 h, higher = more signal, called active from +8 up or from −8 down. (In general: A reporter such as luciferase makes a cellular process visible.)
The target of test [15] is Fibroblast growth factor 10 (Homo sapiens) (UniProt O15520). The test can be described thus: FGF10 binders on small-molecule microarrays, primary screen, biochemical, small-molecule microarray, 635 nm fluorescence (AID 1102). As to conditions: FGF10 binding, fluorescence 635 nm, higher = more signal.
In test [16] the test system is glycogen synthase kinase-3 (GSK3A per assay name; protocol says GSK3B). Put plainly: GSK3 binders on small-molecule microarrays, primary screen, biochemical, small-molecule microarray, 635 nm fluorescence, GSK3A (AID 1103). Also: the record names both GSK3A and GSK3B. As to conditions: small-molecule microarray binding, fluorescence 635 nm; higher = more signal.
Test [17] deals with Epidermal growth factor receptor (Homo sapiens) (UniProt P00533). Put plainly: EGFR binders on small-molecule microarrays, primary screen, biochemical, small-molecule microarray, 635 nm fluorescence (AID 1104).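 Also: score merges 667 nm emission intensity with spot signal to noise over triplicate slides.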 The note with it: EGFR binding, higher = more signal.
The target of test [18] is Follistatin-related protein 3 (Homo sapiens) (UniProt O95633). Put plainly: FSTL3 binders on small-molecule microarrays, primary screen, biochemical, small-molecule microarray, 635 nm fluorescence (AID 1105).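 Also: score merges emission near 667 nm and signal to noise per printed spot across three slides.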 As to conditions: FSTL3 binding, higher = more signal.
The target of test [19] is Dickkopf-related protein 1 (Homo sapiens) (UniProt O94907). Put plainly: DKK1 binders on small-molecule microarrays, primary screen, biochemical, small-molecule microarray, 635 nm fluorescence scan (AID 1106).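 Also: score merges emission near 667 nm with signal to noise over three replicate slides.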 The note with it: DKK1 binding, higher = more signal.
Test [20] has as its system Inhibin beta A chain (activin A). The test can be described thus: INHBA (activin A) binders on microarrays, primary screen, biochemical, small-molecule microarray, 635 nm fluorescence scan (AID 1107).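 Also: mouse activin A protein probed at 4.33 µg/mL on printed slides; score merges bound-protein fluorescence near 667 nm with spot signal-to-noise.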 The note with it: small-molecule microarray binding, higher = more signal.

Sequence of Neurogenic locus notch homolog protein 3 (Homo sapiens) (Q9UM47 whole entry, looked up): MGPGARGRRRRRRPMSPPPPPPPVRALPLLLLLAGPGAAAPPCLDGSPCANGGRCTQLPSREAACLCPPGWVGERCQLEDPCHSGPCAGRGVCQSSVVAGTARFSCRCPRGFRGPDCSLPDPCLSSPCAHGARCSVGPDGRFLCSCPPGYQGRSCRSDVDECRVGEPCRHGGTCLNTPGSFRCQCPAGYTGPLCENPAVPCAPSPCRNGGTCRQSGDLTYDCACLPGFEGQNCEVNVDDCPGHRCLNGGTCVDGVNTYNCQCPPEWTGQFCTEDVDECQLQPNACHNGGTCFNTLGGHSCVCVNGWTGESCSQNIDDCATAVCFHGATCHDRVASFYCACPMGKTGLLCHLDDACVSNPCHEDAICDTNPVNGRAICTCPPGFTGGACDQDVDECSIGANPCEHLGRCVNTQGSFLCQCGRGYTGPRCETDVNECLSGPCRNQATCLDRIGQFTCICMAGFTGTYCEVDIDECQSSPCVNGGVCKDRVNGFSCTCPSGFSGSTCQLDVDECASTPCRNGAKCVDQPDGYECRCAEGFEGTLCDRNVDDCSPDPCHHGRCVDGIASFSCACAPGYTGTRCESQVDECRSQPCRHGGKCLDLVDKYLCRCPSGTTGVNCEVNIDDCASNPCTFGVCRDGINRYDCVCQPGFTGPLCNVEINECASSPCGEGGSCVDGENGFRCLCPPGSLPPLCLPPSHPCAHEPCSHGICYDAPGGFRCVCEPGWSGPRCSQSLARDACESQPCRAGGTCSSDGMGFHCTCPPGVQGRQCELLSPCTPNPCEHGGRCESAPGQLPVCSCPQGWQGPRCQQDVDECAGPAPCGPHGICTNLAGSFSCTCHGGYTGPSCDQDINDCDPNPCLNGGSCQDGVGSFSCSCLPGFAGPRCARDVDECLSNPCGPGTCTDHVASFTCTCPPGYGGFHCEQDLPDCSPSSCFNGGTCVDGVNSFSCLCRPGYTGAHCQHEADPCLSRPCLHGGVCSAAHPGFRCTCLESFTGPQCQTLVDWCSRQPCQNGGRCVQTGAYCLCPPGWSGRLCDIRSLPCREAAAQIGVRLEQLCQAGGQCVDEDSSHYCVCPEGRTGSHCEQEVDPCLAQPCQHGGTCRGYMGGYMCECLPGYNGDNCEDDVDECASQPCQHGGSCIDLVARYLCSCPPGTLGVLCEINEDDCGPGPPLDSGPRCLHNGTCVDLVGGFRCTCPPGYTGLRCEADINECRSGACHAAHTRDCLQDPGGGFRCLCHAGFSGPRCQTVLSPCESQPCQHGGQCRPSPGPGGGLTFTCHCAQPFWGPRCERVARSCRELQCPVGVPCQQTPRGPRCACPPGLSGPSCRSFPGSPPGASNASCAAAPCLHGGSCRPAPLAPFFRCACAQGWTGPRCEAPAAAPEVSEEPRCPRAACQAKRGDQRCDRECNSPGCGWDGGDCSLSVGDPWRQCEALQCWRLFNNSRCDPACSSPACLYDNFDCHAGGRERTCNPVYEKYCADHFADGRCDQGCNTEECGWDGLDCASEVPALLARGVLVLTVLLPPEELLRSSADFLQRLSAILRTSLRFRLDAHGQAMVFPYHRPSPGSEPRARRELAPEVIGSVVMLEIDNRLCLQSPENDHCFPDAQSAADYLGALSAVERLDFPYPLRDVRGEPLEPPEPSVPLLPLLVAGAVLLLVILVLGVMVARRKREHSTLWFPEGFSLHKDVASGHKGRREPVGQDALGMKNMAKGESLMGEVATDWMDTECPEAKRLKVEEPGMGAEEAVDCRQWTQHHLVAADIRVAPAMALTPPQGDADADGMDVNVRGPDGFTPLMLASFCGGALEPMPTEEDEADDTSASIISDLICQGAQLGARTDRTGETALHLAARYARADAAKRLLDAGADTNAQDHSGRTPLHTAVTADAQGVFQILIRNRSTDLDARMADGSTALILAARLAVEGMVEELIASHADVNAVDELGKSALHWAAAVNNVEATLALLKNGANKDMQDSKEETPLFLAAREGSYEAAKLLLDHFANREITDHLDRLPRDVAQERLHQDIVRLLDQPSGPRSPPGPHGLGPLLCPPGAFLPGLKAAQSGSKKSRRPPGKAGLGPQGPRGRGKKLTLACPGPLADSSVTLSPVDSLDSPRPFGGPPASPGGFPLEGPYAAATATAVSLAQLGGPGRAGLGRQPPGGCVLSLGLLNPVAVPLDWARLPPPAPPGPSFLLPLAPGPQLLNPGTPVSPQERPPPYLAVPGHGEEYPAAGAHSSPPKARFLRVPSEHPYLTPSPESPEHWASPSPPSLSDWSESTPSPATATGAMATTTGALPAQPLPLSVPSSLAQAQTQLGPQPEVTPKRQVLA
Sequence of Follistatin-related protein 3 (Homo sapiens) (O95633 whole entry, looked up): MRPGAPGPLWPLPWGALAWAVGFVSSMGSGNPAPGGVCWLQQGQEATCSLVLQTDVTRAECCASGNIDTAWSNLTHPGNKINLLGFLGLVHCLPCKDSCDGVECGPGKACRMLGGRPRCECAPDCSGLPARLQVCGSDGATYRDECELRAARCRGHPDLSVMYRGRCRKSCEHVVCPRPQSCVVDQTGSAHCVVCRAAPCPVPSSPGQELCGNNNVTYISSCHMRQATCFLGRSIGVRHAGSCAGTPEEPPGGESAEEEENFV
Sequence of Torsin-1A-interacting protein 2 (Homo sapiens) (Q8NFQ8 whole entry, looked up): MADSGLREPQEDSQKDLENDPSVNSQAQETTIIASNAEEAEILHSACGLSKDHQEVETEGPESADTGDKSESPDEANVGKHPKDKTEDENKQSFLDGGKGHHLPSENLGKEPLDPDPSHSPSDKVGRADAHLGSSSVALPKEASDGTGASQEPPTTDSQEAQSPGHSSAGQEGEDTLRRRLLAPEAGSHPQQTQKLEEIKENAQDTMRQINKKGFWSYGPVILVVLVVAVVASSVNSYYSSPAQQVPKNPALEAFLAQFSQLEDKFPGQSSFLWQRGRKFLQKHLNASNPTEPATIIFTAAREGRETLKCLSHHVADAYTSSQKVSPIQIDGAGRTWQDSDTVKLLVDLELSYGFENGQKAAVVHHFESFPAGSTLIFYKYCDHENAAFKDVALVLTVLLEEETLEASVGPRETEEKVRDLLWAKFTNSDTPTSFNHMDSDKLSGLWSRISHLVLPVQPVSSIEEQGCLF
Sequence of Dickkopf-related protein 1 (Homo sapiens) (O94907 whole entry, looked up): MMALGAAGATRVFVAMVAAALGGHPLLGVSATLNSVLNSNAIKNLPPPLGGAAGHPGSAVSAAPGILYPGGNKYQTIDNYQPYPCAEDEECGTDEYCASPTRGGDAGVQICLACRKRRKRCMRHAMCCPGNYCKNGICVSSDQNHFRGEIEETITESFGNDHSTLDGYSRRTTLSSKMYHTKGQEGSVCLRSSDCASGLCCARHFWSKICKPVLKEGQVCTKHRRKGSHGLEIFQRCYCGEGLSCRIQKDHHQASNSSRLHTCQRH
Sequence of Epidermal growth factor receptor (Homo sapiens) (P00533 whole entry, looked up): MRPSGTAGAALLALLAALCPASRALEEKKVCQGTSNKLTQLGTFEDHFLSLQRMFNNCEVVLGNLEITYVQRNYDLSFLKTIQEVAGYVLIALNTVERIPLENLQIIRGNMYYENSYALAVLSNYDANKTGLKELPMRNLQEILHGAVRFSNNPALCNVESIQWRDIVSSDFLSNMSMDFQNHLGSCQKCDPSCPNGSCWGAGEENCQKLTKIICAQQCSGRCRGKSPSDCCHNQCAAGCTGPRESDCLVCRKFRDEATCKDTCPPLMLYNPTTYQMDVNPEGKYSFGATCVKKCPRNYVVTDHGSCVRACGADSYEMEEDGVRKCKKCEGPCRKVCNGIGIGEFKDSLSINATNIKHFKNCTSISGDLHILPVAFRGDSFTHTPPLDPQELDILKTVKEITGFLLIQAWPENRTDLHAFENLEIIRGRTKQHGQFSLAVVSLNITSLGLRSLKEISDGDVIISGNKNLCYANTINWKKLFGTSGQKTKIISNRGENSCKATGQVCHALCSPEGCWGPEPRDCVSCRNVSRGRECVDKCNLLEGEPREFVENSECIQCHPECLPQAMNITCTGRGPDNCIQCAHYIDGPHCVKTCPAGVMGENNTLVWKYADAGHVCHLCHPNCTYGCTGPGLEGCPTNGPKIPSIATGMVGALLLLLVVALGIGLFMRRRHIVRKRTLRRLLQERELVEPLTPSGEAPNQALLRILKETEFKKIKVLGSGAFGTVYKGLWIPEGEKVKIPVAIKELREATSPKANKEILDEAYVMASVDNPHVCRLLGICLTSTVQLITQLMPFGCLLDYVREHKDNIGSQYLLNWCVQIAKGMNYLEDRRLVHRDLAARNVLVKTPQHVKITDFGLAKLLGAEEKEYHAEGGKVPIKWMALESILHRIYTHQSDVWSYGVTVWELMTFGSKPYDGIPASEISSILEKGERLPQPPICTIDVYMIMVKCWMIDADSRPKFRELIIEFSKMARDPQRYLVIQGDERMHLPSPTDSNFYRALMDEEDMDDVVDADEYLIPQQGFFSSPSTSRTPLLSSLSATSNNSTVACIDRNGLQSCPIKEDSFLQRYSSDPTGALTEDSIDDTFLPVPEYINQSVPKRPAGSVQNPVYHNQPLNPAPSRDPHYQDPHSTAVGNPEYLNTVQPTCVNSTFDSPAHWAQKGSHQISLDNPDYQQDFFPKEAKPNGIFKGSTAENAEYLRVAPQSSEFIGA
Sequence of Fibroblast growth factor 10 (Homo sapiens) (O15520 whole entry, looked up): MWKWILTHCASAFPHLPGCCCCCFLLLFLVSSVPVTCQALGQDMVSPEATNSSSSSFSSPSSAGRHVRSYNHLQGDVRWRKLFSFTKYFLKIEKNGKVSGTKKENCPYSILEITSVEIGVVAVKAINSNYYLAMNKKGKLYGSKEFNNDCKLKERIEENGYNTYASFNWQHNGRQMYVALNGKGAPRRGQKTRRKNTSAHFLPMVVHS

On to `CC1CC/C=C\[C@H]2OC34C=CCN(Cn5nnc6ccccc65)C(=O)[C@H]3N(C(C)CO)C(=O)[C@@H]4C2C(=O)O1` (stereo not given in full), for which the composite z-score in test [1] is -0.151; in [5], 2.22; in [7] it was -0.144; in test [8], -0.537; in [9] it was -0.118; in [10], -0.19. Further, the composite z-score is 1.26 in [11]; -0.0466 in test [12]; 0.201 in test [13]; 0.0056 in test [15]; -0.837 in [16]; -0.848 in test [17]. Besides, the composite z-score in test [18] is -0.814; in test [19], -0.936; in test [20] it was 0.494. Besides, the z-score is 0.799 (inactive) in test [2]; 0.0528 (inactive) in [3]; 0.272 (inactive) in test [4]; -0.224 (inactive) in test [6]; 0.825 (inactive) in test [14].
As to `CC(=O)NCCCC[C@@H]1NC(=O)[C@H]2C[C@@H](C(=O)NCCCCCCN(C)C)[C@@H](c3ccc(O)cc3)N2C1=O`, the composite z-score in test [1] was 1.54; in [5], 2.97; in [7], -0.0391; in test [8], 1.71; in [9] it was 0.989; in test [10], 0.0122. The composite z-score in test [11] was 1.04; in test [12], -0.124; in test [13] it was 0.0091; in test [15], 0.815; in test [16] it was 1.35; in test [17] it was 0.851. The composite z-score in [18] came out at 1.55; in [19], 1.14; in test [20], 0.775. Besides, the z-score is -0.139 (inactive) in test [2]; -0.566 (inactive) in [3]; 0.613 (inactive) in [4]; -0.179 (inactive) in test [6]; -0.808 (inactive) in test [14].
`CO[C@@H]1COC(=O)[C@H](C)NC(=O)CC=C[C@@H](C)[C@H](NS(=O)(=O)c2ccc(C)cc2)COC(=O)CC=C[C@@H]1C`: the composite z-score is -0.844 in test [1]; -0.382 in test [5]; -0.207 in test [7]; -0.0396 in [8]; -0.693 in test [9]; -0.211 in test [10]. The composite z-score was -0.876 in test [11]; -0.435 in test [12]; -0.505 in test [13]; 0.0743 in test [15]; -0.11 in test [16]; 0.286 in test [17]. The composite z-score in test [18] is -0.0201; in test [19], 0.0647; in test [20], -0.204. Moreover, the z-score in test [2] is 0.79 (inactive); in test [3], -0.0181 (inactive); in [4], 0.256 (inactive); in test [6], 0.452 (inactive); in test [14], -0.373 (inactive).
Consider `O=C(NCc1ccccc1)[C@@]1(CCS(=O)(=O)c2ccccc2)COC(c2ccc(OCCCO)cc2)=N1`, for which the composite z-score in test [1] was determined as 1.53; in [5], 3.6; in test [7], 0.167; in [8], 0.16; in [9], 1.13; in test [10], 0.0033. Also, the composite z-score is 1.41 in test [11]; 0.933 in test [12]; 1.47 in test [13]; 0.748 in [15]; 1.08 in test [16]; -0.166 in [17]. Also, the composite z-score in test [18] was 0.23; in test [19] it was -0.594; in test [20] it was 0.807. Besides, the z-score is -0.53 (inactive) in test [2]; -0.111 (inactive) in [3]; 31.5 (active) in [4]; 2.12 (inactive) in test [6]; -0.969 (inactive) in test [14].
As for `C[N+](C)(C)CCCC[C@@H]1NC(=O)[C@H]2C[C@@H](C(=O)NCc3ccc(F)cc3)[C@@H](c3cccc(OCCO)c3)N2C1=O`, the composite z-score is 1.47 in [1]; 0.823 in [5]; -0.166 in test [7]; 1.62 in [8]; 0.716 in test [9]; -0.118 in [10]. For the same compound, the composite z-score in test [11] stood at 0.459; in test [12] it was 0.0243; in test [13], 0.479; in test [15], 0.988; in test [16], 0.519; in test [17] it was 0.139. Besides, the composite z-score in test [18] was 0.954; in test [19] it was 0.885; in test [20] it was -0.7. Besides, the z-score was -1.69 (inactive) in test [2]; -1.62 (inactive) in test [3]; -0.736 (inactive) in [4]; 0.973 (inactive) in [6]; -0.178 (inactive) in test [14].
